Experimental data reported in PubChem BioAssay (Tox21).
Inconclusive results are not listed. Activity calls are given as the source filed them. Unless noted, calls follow the shape of the full dose curve.

Key:
[1] = Nuclear factor erythroid 2-related factor 2/antioxidant responsive element (Nrf2/ARE) small molecule agonists: qHTS cell viability counter screen in human keratinocytes (AID 1919968; active = well fitted curve in the direction sought with a large enough effect in the repeat runs; an effect the other way counts as inactive or inconclusive; also: nearly all actives have a fitted effect of over 55% in size; also: potency is read from the fitted curve at half-maximal effect)
Procedure, shortened: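 Measured as CellTiter-Fluor fluorescence, this readout tracks cytotoxicity in the same wells as the ARE-luciferase screen. HaCaT reporter cells (1,500/well) received compounds after a 5 h pre-incubation and were exposed for 23 h.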

[2] = target: Gonadotropin-releasing hormone receptor (Homo sapiens) (UniProt P30968); experiment: Human gonadotropin-releasing hormone receptor (GnRHR) small molecule agonists, calcium flux assay in GnRHR-HEK293 cells (AID 1920063); also: nearly all actives have a fitted effect of over 35% in size
Procedure, shortened: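 Fluorescence kinetics (480 nm excitation, 540 nm emission; 3 min, 1 s steps) report calcium mobilisation in human GnRHR-HEK293 cells in agonist mode. Dye incubation: 1 h, 37 C.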

[3] = target: KiSS-1 receptor (Homo sapiens) (UniProt Q969F8); experiment: Human kisspeptin (KISS1R) small molecule agonists, calcium flux assay in KISS1R-HEK293 cells (AID 1920064; active = well fitted curve in the direction sought with a large enough effect in the repeat runs; an effect the other way counts as inactive or inconclusive)
Procedure, shortened: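 Measures KISS1R agonism through calcium-sensitive dye fluorescence in stably transfected HEK293 cells, read for 3 min after pin-tool compound delivery; 15-point titrations in triplicate.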

[4] = G protein-coupled receptor (GPCR) small molecule agonists, calcium flux assay: HEK293 wild type cell line counter screen (AID 1920065)
Procedure, shortened: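 Readout: fluorescence at 480 nm excitation/540 nm emission, sampled at 1 s intervals for 3 min. Cells had been cultured 18 h, then dye-loaded 1 h at 37 C before compound or ATP addition.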

[5] = p53 small molecule agonists, cell-based qHTS assay with human liver microsomes (AID 1963577);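 also: p53 response element beta-lactamase reporter cells with liver microsomes plus NADPH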
Procedure, shortened: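 With metabolic activation: human liver microsomes (0.5 mg/mL final) plus NADPH (0.5 mg/mL final) added alongside compounds to p53RE-bla cells; 16 h 37 C exposure; beta-lactamase read by LiveBLAzer fluorescence.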

[6] = p53 small molecule agonists, cell-based qHTS assay with rat liver microsomes (AID 1963578)
Procedure, shortened: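 Metabolic activation by rat liver microsomes and NADPH, each 0.5 mg/mL final, added right after compounds to p53RE-bla reporter cells (4,000/well, plated 5 h earlier). 16 h at 37 C, then LiveBLAzer substrate for 2 h at room temperature in the dark; fluorescence read-out.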

[7] = p53 small molecule agonists, cell-based qHTS assay with rat liver microsomes: qHTS cell viability counter screen (AID 1963580); also: nearly all actives have a fitted effect of over 45% in size
Procedure, shortened: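 p53RE-bla HCT-116 cells were exposed 16 h at 37 C to compounds with rat liver microsomes (0.5 mg/mL) and NADPH (0.5 mg/mL). Viability was measured in the same wells as ATP content by CellTiter-Glo luminescence.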

[8] = p53 small molecule agonists, cell-based qHTS assay: qHTS cell viability counter screen (AID 1963581); also: nearly all actives have a fitted effect of over 45% in size
Procedure, shortened: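 In the same plates used for the p53 bla reporter, HCT-116 cells given compounds for 16 h at 37 C received CellTiter-Glo; luminescence was recorded 30 min later at room temperature.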

[9] = target: 5-hydroxytryptamine receptor 2A (Homo sapiens) (UniProt P28223); experiment: 5-hydroxytryptamine receptor 2A (HTR2A) small molecule antagonists, cell-based qHTS assay (AID 1963586); also: nearly all actives have a fitted effect of over 45% in size
Procedure, shortened: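 Antagonist-mode intracellular calcium assay: DOI (4 nM) added after 5 min compound pre-incubation at room temperature to dye-loaded HTR2A-CHO cells. Fluorescence followed for 3 min, sampled every second.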

[10] = target: 5-hydroxytryptamine receptor 2A (Homo sapiens) (UniProt P28223); experiment: 5-hydroxytryptamine receptor 2A (HTR2A) small molecule agonists, cell-based qHTS assay (AID 1963587); also: nearly all actives have a fitted effect of over 30% in size
Procedure, shortened: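 CHO cells stably expressing human HTR2A, plated 18 h, loaded with calcium dye 1 h at 37 C. Agonist mode: compounds added and intracellular calcium fluorescence recorded kinetically for 2 min at 1 sec intervals.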

[11] = target: Muscarinic acetylcholine receptor M1 (Homo sapiens) (UniProt P11229); experiment: Cholinergic receptor muscarinic 1 (CHRM1) small molecule antagonists, cell-based qHTS assay (AID 1963588); also: nearly all actives have a fitted effect of over 40% in size; also: potency is read from the fitted curve at half-maximal effect
Procedure, shortened: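 CHRM1-CHO calcium-flux assay, antagonist mode. Cells were seeded 18 h, dye-loaded 1 h at 37 C and given compound for 5 min at RT, then acetylcholine was added at 50nM. FDSS fluorescence was read 3 min; 15 concentrations, three runs.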

[12] = target: Muscarinic acetylcholine receptor M1 (Homo sapiens) (UniProt P11229); experiment: Cholinergic receptor muscarinic 1 (CHRM1) small molecule agonists, cell-based qHTS assay (AID 1963589); also: nearly all actives have a fitted effect of over 35% in size
Procedure, shortened: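 Each compound was tested at 15 concentrations across three independent runs on dye-loaded CHO cells stably expressing human CHRM1, reading intracellular calcium fluorescence kinetically at 1 sec intervals.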

[13] = target: D(2) dopamine receptor (Homo sapiens) (UniProt P14416); experiment: Dopamine D2 receptor (DRD2) small molecule agonists, cell-based qHTS assay (AID 1963594); also: nearly all actives have a fitted effect of over 35% in size
Procedure, shortened: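 HEK293 cells stably expressing human DRD2, pre-treated with PDE inhibitor Ro20-1724 (0.1 mM final) and compound 10 min at room temperature, then stimulated with NKH477 (200nM […]) for 30 min. cAMP read by HTRF (665/620 nm).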

[14] = target: D(2) dopamine receptor (Homo sapiens) (UniProt P14416); experiment: Dopamine D2 receptor (DRD2) small molecule antagonists, cell-based qHTS assay (AID 1963595; active = well fitted inhibition curve with a large enough effect in the signal ratio in the repeat runs, with a control signal flat; the % refers to the signal ratio)
Procedure, shortened: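 Stable D2 receptor HEK293 line, 24 h after seeding. Compound preincubated 10 min, then quinpirole (12 nM) with forskolin analogue NKH477 (200 nM), 30 min, room temperature. Detection by time-resolved FRET of cAMP.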

[15] = p53 small molecule agonists, cell-based qHTS assay (AID 1963582; active = well fitted activation curve with a large enough effect in the signal ratio in the repeat runs, not every such curve was filed as active; the % refers to the signal ratio)
Procedure, shortened: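 Compounds are pin-transferred in DMSO onto p53RE-bla cells and incubated 16 h at 37 C. The B/G FRET beta-lactamase substrate is then applied for 2 h at RT and fluorescence recorded.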

[16] = cAMP Responsive Elements (CRE) small molecule agonists, cell-based qHTS assay (AID 1963590)
Procedure, shortened: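 Cell line: CRE-bla HEK 293T; medium DMEM/10% dialyzed FBS/0.1 mM NEAA/1 mM pyruvate/25 mM HEPES; 3 h compound exposure; beta-lactamase FRET readout after 2 h substrate loading at RT.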

[17] = cAMP Responsive Elements (CRE) small molecule antagonists, cell-based qHTS assay (AID 1963591; active = well fitted inhibition curve with a large enough effect in the signal ratio in the repeat runs, not every such curve was filed as active; the % refers to the signal ratio; also: potency is read from the fitted curve at half-maximal effect)
Procedure, shortened: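 Inhibition of NKH477-driven (0.25 uM final) CRE-beta-lactamase signal in HEK293T cells, 3 h compound exposure at 37 °C, detected by FRET substrate fluorescence.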

[18] = target: Beta-2 adrenergic receptor (Homo sapiens) (UniProt P07550); experiment: Adrenergic beta2 receptor (ADRB2) small molecule antagonists, cell-based qHTS assay (AID 1963592); also: series mostly up to about 92 µM; nearly all actives have a fitted effect of over 50% in size
Procedure, shortened: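 Cells (CHO, stable ADRB2 overexpression) incubated 18-20hr at 37C; compounds added from DMSO; agonist mix (1nM isoproterenol, 100uM IBMX, 25uM Ro-20-1724) added; 0.5hr RT; d2-cAMP and anti-cAMP-cryptate added; 1hr RT; 665/615 nm read.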

[19] = target: Beta-2 adrenergic receptor (Homo sapiens) (UniProt P07550); experiment: Adrenergic beta2 receptor (ADRB2) small molecule agonists, cell-based qHTS assay (AID 1963593);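 also: CHO cells stably overexpressing human ADRB2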
Procedure, shortened: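 CHO cells stably over-expressing ADRB2 were plated overnight at 37C, then dosed with compounds plus a stimulation mix containing 100uM IBMX and 25uM Ro-20-1724 for 0.5hr at room temperature. cAMP was measured by HTRF competition, 1hr.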

[20] = p53 small molecule agonists, cell-based qHTS assay with human liver microsomes: qHTS cell viability counter screen (AID 1963579); also: nearly all actives have a fitted effect of over 45% in size
Procedure, shortened: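 Metabolic activation used human liver microsomes and NADPH, both 0.5 mg/mL final, over 16 hours at 37 C on p53RE-bla cells (4,000/well). Cytotoxicity measured by CellTiter-Glo luminescence, 30 min at room temperature.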

Measured: Potency

5-hydroxytryptamine receptor 2A (Homo sapiens), sequence (P28223 whole entry, looked up): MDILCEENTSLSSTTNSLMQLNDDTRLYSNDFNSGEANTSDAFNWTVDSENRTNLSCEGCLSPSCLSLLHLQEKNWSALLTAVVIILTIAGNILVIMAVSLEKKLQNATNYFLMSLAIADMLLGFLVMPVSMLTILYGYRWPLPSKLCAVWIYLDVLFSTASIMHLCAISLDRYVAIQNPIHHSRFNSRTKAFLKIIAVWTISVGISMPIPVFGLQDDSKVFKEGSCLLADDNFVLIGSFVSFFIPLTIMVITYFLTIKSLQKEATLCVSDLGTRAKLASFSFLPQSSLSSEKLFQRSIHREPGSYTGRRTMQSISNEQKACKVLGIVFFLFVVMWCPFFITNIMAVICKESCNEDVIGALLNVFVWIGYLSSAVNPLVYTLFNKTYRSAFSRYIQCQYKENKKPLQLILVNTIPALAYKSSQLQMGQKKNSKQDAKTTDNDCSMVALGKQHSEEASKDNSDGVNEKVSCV
Beta-2 adrenergic receptor (Homo sapiens), sequence (P07550 whole entry, looked up): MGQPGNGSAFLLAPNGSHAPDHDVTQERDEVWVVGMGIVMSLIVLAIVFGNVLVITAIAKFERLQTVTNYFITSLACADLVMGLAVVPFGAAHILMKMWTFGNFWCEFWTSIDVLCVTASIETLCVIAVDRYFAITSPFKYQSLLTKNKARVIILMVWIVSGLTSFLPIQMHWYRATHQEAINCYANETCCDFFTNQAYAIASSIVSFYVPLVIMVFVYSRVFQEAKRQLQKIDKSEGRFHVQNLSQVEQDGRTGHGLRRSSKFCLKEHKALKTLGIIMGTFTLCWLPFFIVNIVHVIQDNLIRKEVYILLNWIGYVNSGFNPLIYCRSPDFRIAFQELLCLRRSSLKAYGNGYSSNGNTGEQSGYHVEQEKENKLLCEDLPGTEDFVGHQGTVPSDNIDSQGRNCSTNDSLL
Gonadotropin-releasing hormone receptor (Homo sapiens), sequence (P30968 whole entry, looked up): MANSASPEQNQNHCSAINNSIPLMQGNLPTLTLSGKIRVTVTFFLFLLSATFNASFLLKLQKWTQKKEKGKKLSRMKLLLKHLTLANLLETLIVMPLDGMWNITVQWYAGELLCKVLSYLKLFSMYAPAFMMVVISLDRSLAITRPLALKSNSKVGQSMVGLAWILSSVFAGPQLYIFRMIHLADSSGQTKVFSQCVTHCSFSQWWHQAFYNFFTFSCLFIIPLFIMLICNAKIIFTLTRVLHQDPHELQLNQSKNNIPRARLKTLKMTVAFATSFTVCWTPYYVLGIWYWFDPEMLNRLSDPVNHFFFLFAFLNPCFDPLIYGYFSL
Muscarinic acetylcholine receptor M1 (Homo sapiens), sequence (P11229 whole entry, looked up): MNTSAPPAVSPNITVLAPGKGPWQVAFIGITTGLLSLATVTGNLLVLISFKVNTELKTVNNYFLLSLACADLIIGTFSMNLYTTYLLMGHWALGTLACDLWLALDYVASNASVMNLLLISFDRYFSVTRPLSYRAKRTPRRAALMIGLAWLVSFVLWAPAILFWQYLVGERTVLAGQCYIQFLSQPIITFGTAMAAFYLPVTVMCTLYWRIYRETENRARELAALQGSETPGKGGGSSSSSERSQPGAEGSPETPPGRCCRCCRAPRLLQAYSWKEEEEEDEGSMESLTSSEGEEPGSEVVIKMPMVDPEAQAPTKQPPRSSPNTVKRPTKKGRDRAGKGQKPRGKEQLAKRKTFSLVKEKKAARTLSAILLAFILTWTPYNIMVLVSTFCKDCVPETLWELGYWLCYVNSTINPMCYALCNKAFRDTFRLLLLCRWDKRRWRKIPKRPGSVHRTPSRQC
D(2) dopamine receptor (Homo sapiens), sequence (P14416 whole entry, looked up): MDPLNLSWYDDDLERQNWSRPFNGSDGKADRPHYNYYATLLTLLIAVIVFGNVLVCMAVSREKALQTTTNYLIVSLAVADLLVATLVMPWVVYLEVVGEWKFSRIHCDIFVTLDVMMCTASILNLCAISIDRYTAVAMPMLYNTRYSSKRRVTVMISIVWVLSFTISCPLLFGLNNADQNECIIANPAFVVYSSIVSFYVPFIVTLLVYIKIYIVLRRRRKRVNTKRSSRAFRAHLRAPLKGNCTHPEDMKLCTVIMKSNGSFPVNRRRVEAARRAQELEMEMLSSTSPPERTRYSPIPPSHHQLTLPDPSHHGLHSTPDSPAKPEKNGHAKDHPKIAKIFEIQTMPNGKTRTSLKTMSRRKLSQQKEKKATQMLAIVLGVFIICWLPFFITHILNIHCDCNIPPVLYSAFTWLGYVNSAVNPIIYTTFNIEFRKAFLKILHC
KiSS-1 receptor (Homo sapiens), sequence (Q969F8 whole entry, looked up): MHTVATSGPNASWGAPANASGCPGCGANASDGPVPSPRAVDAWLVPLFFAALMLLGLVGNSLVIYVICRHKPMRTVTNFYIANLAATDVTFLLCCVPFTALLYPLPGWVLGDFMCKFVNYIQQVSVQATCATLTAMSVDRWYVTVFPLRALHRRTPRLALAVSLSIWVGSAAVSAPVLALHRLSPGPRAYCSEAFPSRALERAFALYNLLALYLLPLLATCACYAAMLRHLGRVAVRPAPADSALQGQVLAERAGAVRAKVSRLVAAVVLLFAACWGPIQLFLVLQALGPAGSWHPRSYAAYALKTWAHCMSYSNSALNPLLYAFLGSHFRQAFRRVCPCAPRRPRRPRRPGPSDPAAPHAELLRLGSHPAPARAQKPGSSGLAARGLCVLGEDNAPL

C=CC(=O)OCCOc1ccccc1
inactive: [1] | [2] | [3] | [4] | [5] | [6] | [7] | [8] | [9] | [10] | [11] | [12] | [13] | [14]

O=C(O)Cc1ccc(Cl)cc1Cl
inactive: [1] | [2] | [3] | [4] | [5] | [6] | [7] | [8] | [15] | [9] | [10] | [11] | [12] | [16] | [17] | [18] | [19] | [13] | [14]

CC(C)c1cccc(C(C)C)c1NC(=O)NS(=O)(=O)c1cc(C(C)(C)O)co1
inactive: [1] | [2] | [3] | [4] | [5] | [6] | [7] | [8] | [15] | [9] | [10] | [11] | [12] | [16] | [17] | [18] | [13] | [14]

CCN(CC)CCNC(=O)c1c(C)[nH]c(/C=C2\C(=O)Nc3ccc(F)cc32)c1C
inactive: [2] | [3] | [4] | [5] | [6] | [20] | [8] | [15] | [10] | [12] | [16] | [17]
active: [1] 29.8 µM

CC(C)NC(=O)c1ccc(C=O)cc1
inactive: [1] | [2] | [3] | [4] | [5] | [6] | [7] | [8] | [15] | [9] | [10] | [12] | [16] | [17] | [18] | [13] | [14]

CCCCCC(CO)CCC (stereo unspecified)
inactive: [1] | [2] | [3] | [4] | [5] | [6] | [20] | [8] | [15] | [9] | [10] | [11] | [12] | [16] | [17] | [19] | [14]

O=C(c1ccccc1)c1cc(Cl)ccc1O
inactive: [1] | [2] | [3] | [4] | [5] | [6] | [7] | [8] | [15] | [9] | [12] | [18] | [13] | [14]
active: [17] 41.1 µM

CCN(CC)CCOC(=O)C(c1ccccc1)C1CCCCC1 (stereo unspecified)
active: [11] 0.041 µM
inactive: [1] | [2] | [3] | [4] | [5] | [6] | [20] | [12] | [17] | [18] | [19] | [13]
